This note sets out measurements from PubChem BioAssay AID1851 (National Center for Advancing Translational Sciences (NCATS), 2009).

Where “and” joins values, the source holds several entries; their conditions need not be identical. Identical values can stand only once. In all, about 16,000 compounds went through this assay and about 4,000 (25%) were called active. Another 26% or so got no clear call; they are omitted. The call rests on the fitted dose curve; in most records, active means well fitted curve in the direction sought with a large enough effect; inconclusive means small, poorly fitted or top-dose-only effect, or effect the other way; inactive means no such curve, though single readings can be large or run the other way. Not all results are given here. A structure can be active in one record and inactive in another.
On the % scale 0 is the no-effect control and ±100 the full control effect.

Sequence of Cytochrome P450 2C9 (Homo sapiens) (P11712 whole entry, looked up): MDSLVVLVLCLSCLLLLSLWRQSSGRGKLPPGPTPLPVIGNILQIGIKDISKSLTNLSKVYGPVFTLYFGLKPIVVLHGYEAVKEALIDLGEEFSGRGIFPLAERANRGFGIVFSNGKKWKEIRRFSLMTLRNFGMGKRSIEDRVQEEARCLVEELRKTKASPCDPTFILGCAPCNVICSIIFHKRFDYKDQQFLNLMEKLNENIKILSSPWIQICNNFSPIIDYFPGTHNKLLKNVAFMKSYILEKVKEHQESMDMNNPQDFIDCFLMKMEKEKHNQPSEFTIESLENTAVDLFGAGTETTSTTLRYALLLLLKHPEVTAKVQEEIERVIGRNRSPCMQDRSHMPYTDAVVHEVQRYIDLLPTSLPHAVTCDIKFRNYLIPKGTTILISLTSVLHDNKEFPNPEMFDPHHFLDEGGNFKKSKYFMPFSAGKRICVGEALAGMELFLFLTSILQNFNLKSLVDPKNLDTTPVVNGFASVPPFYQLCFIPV

The experiment has as its target Cytochrome P450 2C9 (Homo sapiens) (UniProt P11712). In words: Cytochrome panel assay with activity outcomes. The following applies: recombinant CYP, pro-luciferin dealkylation, luminescence, p450-cyp2c9; series mostly up to 57.1 µM.
With `C1C[C@@H]2CN(CCCN3CCOCC3)[C@@H](C1)O2`, the activity, negative = inhibition is -4.7% [at 11.4 µM] (inactive).

`COc1ccc2c(c1OC)CN1CCc3cc4c(cc3[C@H]1C2)OCO4`: the activity, negative = inhibition entry was “inactive”.

Consider `c1cnc(N2CC[C@@]3(CCCNC3)C2)nc1`, for which the activity, negative = inhibition entry was “inactive”.

With `Cn1c(O)c(C(c2ccccn2)c2c(O)n(C)c(=S)[nH]c2=O)c(=O)[nH]c1=S`, the activity, negative = inhibition entry is “inactive”.

For the compound `C=CCO[C@@H](Cn1ccnc1)c1ccc(Cl)cc1Cl`, the AC50 was 0.1 µM (active).

Consider `CN[C@H](Cc1ccccc1)c1cccc(OC)c1O`, for which the activity, negative = inhibition is 9.59% [at 11.4 µM] (inactive).

On to `C/C=C1\C[C@H](C)[C@@](O)(CO)C(=O)OCC2=CCN3CC[C@@H](OC1=O)[C@@H]23`, for which the activity, negative = inhibition entry was “inactive”.

`COCCn1c(SCc2nc3sc(C(=O)OC)c(C)c3c(=O)[nH]2)nc2ccccc21`: the AC50 is 0.891 µM (active).

On to `COc1ccc(Cc2nccc3cc(OC)c(OC)cc23)cc1OC`, for which the activity, negative = inhibition entry was “inactive”.

On to `CC(C)C[C@H](NP(=O)(O)O[C@@H]1O[C@@H](C)[C@@H](O)[C@@H](O)[C@H]1O)C(=O)N[C@@H](Cc1c[nH]c2ccccc12)C(=O)O`, for which the activity, negative = inhibition result was “inactive”.

Consider `C[N+](C)(C)[C@H](Cc1c[nH]c(=S)[nH]1)C(=O)O`, for which the activity, negative = inhibition is 11.9% [at 11.4 µM] (inactive).

Regarding `CC1=NN=C(c2ccc(N)cc2)c2cc3c(cc2C1)OCO3`, the half-maximal activity concentration (AC50) entry was “inactive and 1.26 µM (active)”.

`C/C=C(\C)C(=O)O[C@@H]1C(C)=C2[C@H]([C@@H]1OC(=O)CCCCCCC)[C@@](C)(OC(C)=O)C[C@@H](OC(=O)CCC)[C@@]1(O)[C@H]2OC(=O)[C@]1(C)O`: the AC50 was 31.6 µM (active).

As to `Clc1cncc(N2CCNCC2)n1`, the half-maximal activity concentration (AC50) was 2 µM (active).

With `CC[C@]1(c2cccc(O)c2)CCCCN(C)C1`, the activity, negative = inhibition entry was “inactive”.

Regarding `C[C@@H]1O[C@H](OC2[C@@H](O)[C@H](O)C(O)[C@H](O)[C@H]2O)[C@@H](N)C[C@@H]1N=C(N)C(=O)O` (stereo partly specified), the activity, negative = inhibition was 0.868% [at 11.4 µM] (inactive).

For the compound `NNC(N)=O`, the activity, negative = inhibition entry is “inactive”.

With `C=CCN1CC[C@@]23c4c5ccc(O)c4O[C@H]2/C(=N\N=C2/CC[C@@]4(O)[C@H]6Cc7ccc(O)c8c7[C@@]4(CCN6CC=C)[C@@H]2O8)CC[C@]3(O)[C@@H]1C5`, the activity, negative = inhibition entry is “inactive”.

For the compound `O=C(NCP(=O)(O)O)c1cccnc1`, the activity, negative = inhibition is 1.84% [at 11.4 µM] (inactive).

`CN1CC[C@@]2(CCCN(C(=O)c3csnn3)C2)C1`: the activity, negative = inhibition entry was “inactive”.

For the compound `COc1cc2c(cc1O)C[C@H]1c3c(cc(O)c(OC)c3-2)CCN1C`, the activity, negative = inhibition result is “inactive”.

Consider `CCN1C[C@]2(COC)CC[C@H](O)[C@@]34[C@@H]5C[C@H]6[C@@H](OC)[C@H]5[C@](O)(C[C@@H]6OC)[C@@](O)([C@@H](OC)[C@H]23)[C@@H]14`, for which the activity, negative = inhibition is -3.36% [at 25.6 µM] (inactive).

In the case of `C[C@H]1CC[C@@]2(NC1)O[C@@H]1C[C@H]3[C@@H]4CC[C@@H]5C[C@@H](O)CC[C@@]5(C)[C@@H]4CC[C@]3(C)[C@@H]1[C@@H]2C`, the activity, negative = inhibition result is “inactive”.

As to `NCCCNCCSP(=O)(O)O`, the activity, negative = inhibition entry was “inactive”.

For `CN1C(=O)CCS(=O)(=O)[C@@H]1c1ccc(Cl)cc1`, the activity, negative = inhibition entry was “inactive”.

Turning to `COc1ccc(C[C@H]2c3cc(OC)c(OC)cc3CCN2C)cc1OC`, the activity, negative = inhibition result was “inactive”.

For the compound `CC[C@@]1(O)C(=O)OCc2c1cc1n(c2=O)Cc2cc3ccccc3nc2-1`, the activity, negative = inhibition result was “inactive”.

`COC(=O)C1=Nc2ccccc2/C1=C\c1c(O)n(-c2ccc(OC)cc2)c(=O)[nH]c1=O`: the AC50 was 1.26 µM (active).

`O=C(Nc1ccc(Cl)cc1)Nc1nccs1`: the concentration at half-maximal activity (AC50) was 17.8 µM (active).

As for `O=C(CNS(=O)(=O)c1ccc(Br)s1)N1CCC2(CC1)OCCO2`, the AC50 was 11.2 µM (active).

In the case of `COc1ccc(C[C@@H]2NC[C@H](O)[C@@H]2OC(C)=O)cc1`, the activity, negative = inhibition result was “inactive”.

On to `Cc1c(OCC(F)(F)F)ccnc1CS(=O)c1nc2ccccc2[nH]1` (stereo unspecified), for which the activity, negative = inhibition result is “inactive”.

Turning to `O=C1CCCN1CC#CCN1CCCC1`, the half-maximal activity concentration (AC50) is 2 µM (active).

Consider `N#Cc1ccc(CN2CC[C@@]3(CCCNC3)C2)cc1`, for which the activity, negative = inhibition result is “inactive”.

With `O=C(O)[C@@H]1[C@H](C(=O)O)[C@]2(Cl)C(Cl)=C(Cl)[C@@]1(Cl)C2(Cl)Cl`, the activity, negative = inhibition is -24.4% [at 11.4 µM] (inactive).

On to `CCCN(CCC)[C@@H]1CCc2ccc(O)cc2C1`, for which the activity, negative = inhibition result was “inactive”.

`CC(C)[C@]1(O)[C@@H](OC(=O)c2ccc[nH]2)[C@]2(O)[C@@]3(C)C[C@@]4(O)O[C@@]5([C@H](O)[C@@H](C)CC[C@]35O)[C@]2(O)[C@]41C`: the activity, negative = inhibition was 13.6% [at 11.4 µM] (inactive).

`COc1cc2c(c(OC)c1OC)-c1ccc(O)c(=O)cc1[C@H](N)CC2`: the activity, negative = inhibition entry is “inactive”.

As to `CCC(=O)Nc1ccc(N2CCN(CC)CC2)c(Cl)c1`, the activity, negative = inhibition result is “inactive”.

Regarding `NC(=NCc1ccc(Cl)cc1)SCCCc1cnc[nH]1`, the AC50 is 12.6 µM (active).

Consider `C=C1[C@@H]2CC[C@H]3[C@@]4(C)C[C@@H](O[C@@H]5O[C@H](CO)[C@H](OS(=O)(=O)O)[C@@H](OS(=O)(=O)O)[C@@H]5OC(=O)CC(C)C)C[C@@H](C(=O)O)[C@H]4CC[C@@]3(C2)[C@H]1O`, for which the activity, negative = inhibition entry is “inactive”.

Take `Cc1c([C@@H](C)[C@H]2NC[C@H](C)C[C@@H]2O)ccc2c1C[C@@H]1[C@H]2CC=C2C[C@@H](O)CC[C@@]21C`: the activity, negative = inhibition is 2.85% [at 11.4 µM] (inactive).

With `C[C@@H](N)Cn1ccc2cc(F)c(Cl)cc21`, the AC50 was 3.98 µM (active).

Turning to `C[N+]1(C)C2CC[C@H]1CC(OC(=O)[C@@H](CO)c1ccccc1)C2` (stereo partly specified), the activity, negative = inhibition is 8.36% [at 11.4 µM] (inactive).

Regarding `C[C@H](N[C@@H](C)CCc1ccccc1)[C@H](O)c1ccc(O)cc1`, the activity, negative = inhibition result is “inactive”.

Turning to `CN(C(=O)Cc1ccc(Cl)c(Cl)c1)[C@@H](CN1CCCC1)c1cccc(OCC(=O)O)c1`, the activity, negative = inhibition result was “inactive”.

Regarding `O=C(Nc1ccccc1)N1CCCC2(CCN(C(=O)Oc3ccccc3)CC2)C1`, the activity, negative = inhibition entry is “inactive”.

For `CC[N@+]1(C)CCC[C@@H](OC(=O)C(O)(c2ccccc2)c2ccccc2)C1`, the activity, negative = inhibition result is “inactive”.

For `O=C(/C=C\c1ccc(Cl)cc1)N[C@@]12CCC(=O)[C@@H]3Oc4c(O)ccc5c4[C@@]31CCN(CC1CC1)[C@@H]2C5`, the AC50 is 15.8 µM (active).

In the case of `CCSCC[C@H](N)C(=O)O`, the activity, negative = inhibition is -1.99% [at 11.4 µM] (inactive).

Take `CN1C[C@H](C(=O)N[C@@]2(C)O[C@@]3(O)[C@H]4CCCN4C(=O)[C@@H](Cc4ccccc4)N3C2=O)C=C2c3cccc4[nH]cc(c34)C[C@@H]21`: the activity, negative = inhibition is -17.2% [at 11.4 µM] (inactive).
